Here are results for 56 molecules from PubChem BioAssay AID1273 (Columbia University Molecular Screening Center, 2008).

A word on the inhibition: it is the change of the read-out against control, counted positive when it falls.

Among all 130,000 compounds or so, about 1,200 (0.92%) were called active.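 How the source made its calls: active means inhibition above the mean plus 3 SD, with well images judged a real hit on visual review (cut at about 60% in these data, passing the limit was not always enough); inconclusive means inhibition over the cutoff but images rejected on review; inactive means inhibition not above the cutoff.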 Many of the other results were omitted from the sample, so actives are more common in it than they were.

The nature of this experiment: inhibitors of insulin promoter-driven GFP, primary screen, imaging, TRM-6 cells (human fetal islet line), eGFP reporter, cell count (AID 1273;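 on normalized cell count: cells exposed to compound for 48 h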). Particulars: at 2 µM, reporter expression induced with tamoxifen; inhibition: stronger effect = higher value; normalized cell count: measured here: cell count, toxicity.
`CC1Cc2ccccc2N1S(=O)(=O)c1c(N)n(C)c(=O)n(C)c1=O` (configuration not stated): the inhibition is -66.7% (inactive) and the normalized cell count came to 73.2%.
For `Cc1cccc(N(C(=O)Cc2cccs2)C(C(=O)NC2CCCC2)c2ccsc2)c1` (configuration not stated), the inhibition was -23.3% (inactive) and the normalized cell count is 119%.
On the same counts, the results for `CN(C)C=NC(=O)c1cccn1-c1ncc(C(F)(F)F)cc1Cl` are 31.2% (inactive) and 84.7%.
On to `COc1ccc(-c2cn3cccnc3n2)cc1`, for which the inhibition is 23.5% (inactive) and the normalized cell count worked out at 80.6%.
Turning to `COc1ccccc1NC(=O)CC(NCCN(C)C)C(=O)O` (configuration not stated), the inhibition is 72.4% (active) and the normalized cell count was found to be 43%.
`N/C(=N\OC(=O)Cc1ccccc1[N+](=O)[O-])c1ccc(Br)cc1`: the inhibition is 7.69% (inactive) and the normalized cell count turned out to be 129%.
Take `Cc1ccc(CNC(=O)C2CCCN2C(=O)NCc2ccccc2)cc1` (configuration not stated): the inhibition was 59% (inactive) and the normalized cell count is 73.5%.
On to `Cc1nc2ccccc2cc1C(=O)N/N=C/c1ccc([N+](=O)[O-])cc1`, for which the inhibition was 75% (active) and the normalized cell count came out at 81%.
On the same counts, the results for `O=C(CC1C(=O)NCCN1Cc1ccc(-c2ccccc2)cc1)NCc1ccncc1` (configuration not stated) are 0% (inactive) and 65.4%.
On the same counts, the results for `CCCCCN1CC(O)=C(c2ccccc2)C1=N` are 9.59% (inactive) and 61.8%.
On the same counts, the results for `CCCN(C(=O)CSc1nnnn1C)c1c(N)n(Cc2ccccc2)c(=O)[nH]c1=O` are -90.9% (inactive) and 30.3%.
As to `COc1cccc(NC(=O)c2ccc(Cn3cc([N+](=O)[O-])cn3)o2)c1`, the inhibition is -11.1% (inactive) and the normalized cell count was 79.5%.
On to `NC(=S)N/N=C/c1ccc([N+](=O)[O-])cc1`, for which the inhibition was -36.4% (inactive) and the normalized cell count was 109%.
On the same counts, the results for `O=C(c1snnc1-c1ccccc1)N1CCOCC1` are -30.2% (inactive) and 64.9%.
Consider `Cc1ccc2nc(Nc3ncc4c(n3)CC(C)(C)CC4=O)nc(C)c2c1`, for which the inhibition was -25% (inactive) and the normalized cell count stood at 96.8%.
On the same counts, the results for `O=c1c(Cl)c(NC2CC2)cnn1-c1ccccc1` are -85% (inactive) and 114%.
For the molecule `CCN(CC)CCNC(=O)c1sc2ncn(CC(=O)Nc3ccc(C)c(Cl)c3)c(=O)c2c1C`, the inhibition was -14.3% (inactive) and the normalized cell count amounted to 89.6%.
As to `COc1ccc(N2CCN(C3CC(=O)N(c4ccc5c(c4)OCCO5)C3=O)CC2)cc1` (configuration not stated), the inhibition was 91.7% (active) and the normalized cell count is 78.3%.
For the molecule `Cc1ccc(S(=O)(=O)Cc2cc(-c3ccc(Cl)cc3)no2)cc1`, the inhibition is 25% (inactive) and the normalized cell count was found to be 128%.
On the same counts, the results for `COc1ccc(C(=O)N2CCC(C(=O)Nc3ccc(C)cc3)CC2)cc1` are 33.3% (inactive) and 85.5%.
On the same counts, the results for `C/C(=N\NC(=O)C(N)=O)c1ccc2c(c1)OCCO2` are -41.2% (inactive) and 156%.
On the same counts, the results for `CN(C)CCNC(=O)C(C(=O)c1ccccc1)n1ccccc1=O` (configuration not stated) are 86.7% (active) and 49.3%.
Regarding `CN(C)c1ccc(C=NCCc2ccc(S(N)(=O)=O)cc2)cc1`, the inhibition is 31.2% (inactive) and the normalized cell count amounted to 121%.
On the same counts, the results for `O=[N+]([O-])/C(N=Nc1ccccc1)=N\Nc1ccccc1` are 7.14% (inactive) and 142%.
On the same counts, the results for `S=C(NCc1cccnc1)Nc1ccc(Cl)cc1Cl` are -31.6% (inactive) and 122%.
On the same counts, the results for `CCOc1ccc(C(C)=O)cc1COC(=O)c1cnc(Cl)c(Cl)c1` are 83.3% (active) and 144%.
`COC(=O)Cn1c2ccc(C)cc2c2nc(C)sc21`: the inhibition is 85.7% (active) and the normalized cell count was 32.4%.
On the same counts, the results for `COCCNC(=S)N1CCC(NC(=O)C23CC4CC(CC(C4)C2)C3)CC1` are 21.4% (inactive) and 106%.
Regarding `CCOC(=O)Cn1nnnc1C`, the inhibition was 26.7% (inactive) and the normalized cell count was 95.5%.
On the same counts, the results for `Clc1ccc(-c2csc(-c3ccncc3)n2)cc1` are -16.7% (inactive) and 49.8%.
On the same counts, the results for `O=C(CSc1nnnn1C1CCCC1)Nc1ccc2c(c1)OCCO2` are 73.3% (active) and 70.4%.
As to `O=C(Nc1ccc(-c2ccc3nncn3n2)cc1)C1CCCCC1`, the inhibition is -25% (inactive) and the normalized cell count turned out to be 193%.
On the same counts, the results for `COC(=O)c1cc(C)sc1NC(=O)CC1Nc2ccccc2NC1=O` (configuration not stated) are 40.5% (inactive) and 145%.
With `CCCCn1c(CN2CCN(CCO)CC2)nc2ccccc21`, the inhibition is -68.6% (inactive) and the normalized cell count was 100%.
On to `CC(Sc1nnnn1C)C(=O)NC(=O)NC1CCCCC1` (configuration not stated), for which the inhibition is 36.4% (inactive) and the normalized cell count came out at 91.5%.
On the same counts, the results for `CC(O)c1cccc(NC(=O)Cc2cccc3ccccc23)c1` (configuration not stated) are -38.9% (inactive) and 41%.
Take `COCCCNC(=S)NNC(=O)C(O)(c1ccccc1)c1ccccc1`: the inhibition was -89.5% (inactive) and the normalized cell count was 100%.
Take `C#CCOCCOCCOCCNc1nc(N2CCN(C(=O)[C@H](C(C)C)n3cc(CCO)nn3)CC2)nc(N2CCN(C(=O)[C@H]([C@@H](C)CC)n3cc(CCCN=C(N)N)nn3)CC2)n1`: the inhibition was 70% (active) and the normalized cell count was determined as 95.3%.
Turning to `Cc1ccc(O/C=C2\OC(=O)c3ccccc32)cc1`, the inhibition was 81.2% (active) and the normalized cell count amounted to 93%.
On the same counts, the results for `CCOC(=O)CSc1nc(C)cc2c1C(=O)OC2` are 28.6% (inactive) and 94.5%.
Consider `O=C1c2ccccc2C(=O)N1CCC(O)C[N+](=O)[O-]` (configuration not stated), for which the inhibition is -17.6% (inactive) and the normalized cell count worked out at 90.3%.
With `OC(c1nnc(-c2ccccc2)o1)c1cccs1` (configuration not stated), the inhibition was 75% (active) and the normalized cell count turned out to be 106%.
On the same counts, the results for `NC(=O)Cc1nc2scc(-c3ccc(Cl)cc3)c2c(=O)[nH]1` are 5.88% (inactive) and 114%.
On the same counts, the results for `c1ccc(C2=Nc3cccc4cccc(c34)N2)cc1` are -73.5% (inactive) and 133%.
On the same counts, the results for `COC(=O)Nc1c(C)n(C)n(-c2ccccc2)c1=O` are 13.9% (inactive) and 53.7%.
On to `Cc1ccsc1CNn1cnnc1SCc1ccccc1F`, for which the inhibition was 86.5% (active) and the normalized cell count amounted to 28.9%.
In the case of `Cc1ccc(NC(=O)N2CCC(c3nc4c(nnn4Cc4c(F)cccc4Cl)c(=O)[nH]3)CC2)cc1`, the inhibition is 6.25% (inactive) and the normalized cell count worked out at 107%.
Take `CC(C)(C)c1cc(=O)n2c(nc3ccccc32)[nH]1`: the inhibition was 29.4% (inactive) and the normalized cell count amounted to 245%.
On the same counts, the results for `Cc1c(Br)ccc(NC(=O)COc2ccccc2C(N)=O)c1C` are -5.26% (inactive) and 50.7%.
On the same counts, the results for `CCCc1nc2scc(-c3ccc(C)cc3)c2c(=O)n1N` are 81.5% (active) and 78.3%.
On the same counts, the results for `Cc1cccc(N2C(=O)c3cccnc3C2=O)c1` are 11.4% (inactive) and 66.7%.
Consider `Cn1nnnc1SCC(=O)N1CCN(C(c2ccccc2)c2ccccc2)CC1`, for which the inhibition was -18.9% (inactive) and the normalized cell count is 68.2%.
On the same counts, the results for `COC(=O)C(CC(=O)Nc1cc(C)ccc1C)Nc1ccccc1OC` (configuration not stated) are 7.14% (inactive) and 131%.
On the same counts, the results for `Cc1ccc(C(=O)Cn2cccn2)cc1` are -62.5% (inactive) and 90.7%.
In the case of `Cc1ccccc1N1C(=O)C(Oc2ccc(Cl)cc2)C1CNCC1CCCO1` (configuration not stated), the inhibition was -11.8% (inactive) and the normalized cell count was found to be 94.4%.
On the same counts, the results for `Cc1ccccc1NC(=O)Cc1nnc(SCC(=O)N2CCN(c3ccccc3)CC2)n1C` are 18.2% (inactive) and 112%.
